Assay [1] in a line: A CellTox Green Cytotoxicity Assay to monitor cytotoxicity in HepG2 cells - 24 hour (AID 1224878). Note: nearly all actives have a fitted effect of over 45% in size. The method, boiled down:
(§1)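 Read-out is fluorescence of a cyanine dye excluded from live cells that stains DNA of dead HepG2 cells, with signal proportional to cytotoxicity. Plates were read at 0, 8, 16, 24, 32 and 40 h after compound addition.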

The nature of assay [2]: A CellTox Green Cytotoxicity Assay to monitor cytotoxicity in HepG2 cells - 40 hour (AID 1224879). Note: nearly all actives have a fitted effect of over 40% in size. The gist of the method:
as §1

The nature of assay [3]: qHTS RealTime-Glo MT Cell Viability Assay in HEK293 cells - 0 hour (AID 1224880). For activity change, negative = cytotoxicity: top concentration of the series differs between compounds. Note: nearly all actives have a fitted effect of over 45% in size. Note: potency is the fitted concentration of half-maximal effect. The gist of the method:
(§2)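 Cells were seeded together with NanoLuc luciferase and a prosubstrate that viable cells reduce to a luciferase substrate. After a 5 h incubation at 37 C/5% CO2, compounds were added and luminescence was measured repeatedly during 40 h of treatment.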
(In general: qHTS replaces the single test concentration by a dilution series.)

The nature of assay [4]: A CellTox Green Cytotoxicity Assay to monitor cytotoxicity in HEK293 cells - 32 hour (AID 1224881). Note: nearly all actives have a fitted effect of over 40% in size. The gist of the method:
(§3)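 Nonlytic real-time cytotoxicity: HEK293 + CellTox Green reagent plated, 5 h preincubation, pintool compound addition (23 nL in DMSO), 37 C for 40 h, fluorescence measured at successive time points.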

The nature of assay [5]: A CellTox Green Cytotoxicity Assay to monitor cytotoxicity in HepG2 cells - 0 hour (AID 1224882). Note: nearly all actives have a fitted effect of over 35% in size. The gist of the method:
as §1

The nature of assay [6]: A CellTox Green Cytotoxicity Assay to monitor cytotoxicity in HepG2 cells - 32 hour (AID 1224883). Note: nearly all actives have a fitted effect of over 50% in size. The gist of the method: as §1
Assay [7] can be described thus: A CellTox Green Cytotoxicity Assay to monitor cytotoxicity in HEK293 cells - 8 hour (AID 1224884). Note: nearly all actives have a fitted effect of over 35% in size. The method, boiled down:
as §3

Assay [8] in a line: qHTS RealTime-Glo MT Cell Viability Assay in HepG2 cells - 16 hour (AID 1224885). Note: nearly all actives have a fitted effect of over 50% in size. The method, boiled down: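 HepG2 suspension premixed with RealTime-Glo reagents is plated at 600 cells per well and left 5 h at 37 C/5% CO2. Compounds in DMSO then go in, and bioluminescence reflecting viable cell number is recorded over 40 h.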
Assay [9] in a line: qHTS RealTime-Glo MT Cell Viability Assay in HEK293 cells - 24 hour (AID 1224886). Note: top concentration of the series differs between compounds; nearly all actives have a fitted effect of over 50% in size. The gist of the method:
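Reads taken at 0, 8, 16, 24, 32 and 40 h from the same wells. HEK293 cells (600/well) carried RealTime-Glo reagents from seeding, with compound added after a 5 h settle at 37 C.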

Assay [10] can be described thus: qHTS RealTime-Glo MT Cell Viability Assay in HEK293 cells - 8 hour (AID 1224887). Note: top concentration of the series differs between compounds; nearly all actives have a fitted effect of over 50% in size. The method, boiled down:
as §2

Each structure is given as a SMILES string. A number with no mark means an inactive call. Records with an inconclusive call do not appear. Activity calls are given as the source filed them. Calls come from the whole dose curve; as a rule, active = well fitted curve in the direction sought with a large enough effect in the repeat runs; inconclusive = weak or mixed curves; inactive = no such curve, though single readings can be large; an effect the other way counts as inactive or inconclusive.
% is set by controls: 0 for no effect and ±100 for the full control effect.

Consider `COc1cc(OC)cc(OC)c1`, for which the Potency result in assay [1], in [2], in assay [3], in assay [4], in assay [5] and in assay [6] was “inactive” in each case. Also, the Potency entry in assay [7] is “inactive”. The outcome in [8], in assay [9] and in [10] was inactive.

Take `CC(=O)OCC(=O)[C@@]1(O)CC[C@H]2[C@@H]3CCC4=CC(=O)C=C[C@]4(C)[C@H]3[C@@H](O)C[C@@]21C`: the Potency result in [1], in assay [2], in assay [4], in assay [5], in assay [6] and in [7] was “inactive” throughout. In assay [3], the Potency was 21.3 µM (active). Moreover, the outcome in assay [8], in assay [9] and in [10] was inactive.

Consider `CCc1ncc(C)[nH]1`, for which the Potency result in assay [1], in assay [2], in assay [3], in assay [4], in assay [5] and in assay [6] was “inactive” in each case. The Potency result in [7] is “inactive”. For the same molecule, the molecule was called inactive in [8], in assay [9] and in assay [10].

Regarding `CC(C)(O)c1ccc(C(C)(C)O)cc1`, the Potency entry in assay [1], in assay [2], in [3], in [4], in assay [5] and in [6] was “inactive” throughout. The Potency entry in [7] is “inactive”. For the same molecule, the molecule was classed as inactive in assay [8], in [9] and in assay [10].

`C=CCN(CC=C)CC=C`: the Potency entry in assay [1], in [2], in assay [3], in assay [4], in assay [5] and in assay [6] was “inactive” in each case. The Potency entry in assay [7] is “inactive”. Besides, the molecule was called inactive in assay [8], in [9] and in assay [10].

As to `CC1=C(O)C(=O)CO1`, the Potency result in assay [1], in assay [2], in [3], in assay [4], in [5] and in assay [6] was “inactive” each time. In addition, in assay [7], the Potency result is “inactive”. For the same molecule, the call in assay [8], in [9] and in assay [10] was inactive.

With `CN(C)c1cc(NC(=O)CNC(C)(C)C)c(O)c2c1C[C@H]1C[C@H]3[C@H](N(C)C)C(=O)C(C(N)=O)=C(O)[C@@]3(O)C(=O)C1=C2O`, the Potency result in assay [1], in [2], in assay [3], in assay [4], in assay [5] and in [6] was “inactive” throughout. Besides, in assay [7], the Potency result was “inactive”. The result in assay [8], in [9] and in [10] was inactive.

For the molecule `CC[C@@]1(c2ccccc2)NC(=O)N(C)C1=O`, the Potency entry in assay [1], in assay [2], in assay [3], in [4], in [5] and in assay [6] was “inactive” throughout. Besides, in [7], the Potency entry is “inactive”. Further, the outcome in [8], in assay [9] and in [10] was inactive.

As to `CC(=O)OC/C=C(/C)CCC=C(C)C`, the Potency result in assay [1], in assay [2], in [3], in [4], in assay [5] and in [6] was “inactive” in each case. In addition, the Potency result in [7] was “inactive”. Further, the molecule was called inactive in [8], in assay [9] and in [10].

Regarding `C=CCCCCCCCCOC(C)=O`, the Potency entry in assay [1], in assay [2], in assay [3], in [4], in [5] and in assay [6] was “inactive” throughout. Further, in [7], the Potency result is “inactive”. Besides, the call in [8], in [9] and in assay [10] was inactive.

On to `CCCCCCCCS(=O)(=O)O`, for which the Potency entry in assay [1], in assay [2], in [3], in assay [4], in assay [5] and in assay [6] was “inactive” throughout. The Potency entry in assay [7] was “inactive”. For the same molecule, the call in [8], in [9] and in [10] was inactive.

On to `C=COCCCCO`, for which the Potency result in assay [1], in assay [2], in [3], in assay [4], in assay [5] and in assay [6] was “inactive” throughout. Besides, the Potency entry in [7] was “inactive”. The result in [8], in [9] and in assay [10] was inactive.

For the molecule `CSC(=O)c1cccc2nnsc12`, the Potency result in assay [1], in assay [2], in assay [3], in [4], in [5] and in [6] was “inactive” in each case. Besides, in assay [7], the Potency entry was “inactive”. Further, the outcome in assay [8], in assay [9] and in [10] was inactive.

Regarding `CCOC(=O)CC(C(C)=O)C(C)=O`, the Potency result in assay [1], in assay [2], in assay [3], in [4], in [5] and in assay [6] was “inactive” each time. In assay [7], the Potency entry was “inactive”. For the same molecule, the molecule was classed as inactive in [8], in assay [9] and in assay [10].

For the molecule `O=S(=O)(O)c1cc(I)c(O)c2ncccc12`, the Potency entry in assay [1], in assay [2], in assay [3], in [4], in [5] and in assay [6] was “inactive” throughout. Besides, in assay [7], the Potency result was “inactive”. The call in assay [8], in assay [9] and in [10] was inactive.

For `C=CCCCCCCCCCCCCCC`, the cytotoxicity is 1.07% [at 15.8 µM] in [1] and 7.56% [at 15.8 µM] in assay [5]. Also, the cytotoxicity increase in [2] is -1.48% [at 15.8 µM]; in assay [4], -0.422% [at 15.8 µM]; in assay [6] it was -0.009% [at 15.8 µM]; in assay [7], 2.81% [at 15.8 µM]. Further, the activity change, negative = cytotoxicity in assay [3] is -0.897% [at 15.8 µM]; in assay [9], -1.45% [at 15.8 µM]; in assay [10], -3.89% [at 15.8 µM]. The activity change, negative = cytotoxic in assay [8] was -0.802% [at 15.8 µM].

In the case of `CCCCN=C(N)N=C(N)N`, the Potency entry in assay [1], in [2], in assay [3], in assay [4], in assay [5] and in assay [6] was “inactive” in each case. Further, in [7], the Potency entry was “inactive”. Further, the call in [8], in assay [9] and in assay [10] was inactive.

For `CCOC(=O)[C@H](CCc1ccccc1)N[C@H]1CS[C@H](c2cccs2)CN(CC(=O)O)C1=O`, the Potency result in assay [1], in assay [2], in assay [3], in [4], in assay [5] and in assay [6] was “inactive” throughout. The Potency result in [7] is “inactive”. Besides, the call in assay [8], in assay [9] and in assay [10] was inactive.

Regarding `CCOC(=O)CC`, the Potency result in assay [1], in assay [2], in assay [3], in assay [4], in assay [5] and in assay [6] was “inactive” in each case. Also, the Potency result in assay [7] is “inactive”. Besides, the call in assay [8], in assay [9] and in assay [10] was inactive.

`COC(=O)c1cc(Cl)c(NC(C)=O)cc1OC`: the Potency result in [1], in [2], in [3], in [4], in assay [5] and in assay [6] was “inactive” in each case. Besides, in assay [7], the Potency result was “inactive”. Further, the molecule was called inactive in assay [8], in assay [9] and in assay [10].

For the molecule `N=C(N)S(=O)O`, the Potency entry in assay [1], in assay [2], in assay [3], in assay [4], in assay [5] and in assay [6] was “inactive” throughout. Moreover, in assay [7], the Potency entry is “inactive”. Besides, the call in assay [8], in assay [9] and in assay [10] was inactive.

`CC(=O)Nc1ccc(S(=O)(=O)Nc2cc(C)on2)cc1`: the Potency result in assay [1], in assay [2], in assay [3], in [4], in assay [5] and in assay [6] was “inactive” throughout. Moreover, the Potency entry in assay [7] was “inactive”. In addition, the result in assay [8], in [9] and in assay [10] was inactive.

As to `O=c1[nH]c(=O)c2cn[nH]c2[nH]1`, the Potency entry in [1], in [2], in [3], in [4], in assay [5] and in assay [6] was “inactive” throughout. Also, the Potency result in assay [7] was “inactive”. The result in assay [8], in assay [9] and in [10] was inactive.

With `CC(C)OCCO`, the Potency entry in [1], in assay [2], in assay [3], in assay [4], in [5] and in assay [6] was “inactive” throughout. Also, the Potency result in assay [7] was “inactive”. In addition, the molecule was classed as inactive in [8], in assay [9] and in assay [10].
